PubChem BioAssay AID651599 (National Center for Advancing Translational Sciences (NCATS), 2012)
Inconclusive results are not listed. Calls follow the shape of the dose curve; as a rule, active = well fitted inhibition curve with a large enough effect; inconclusive = small, poorly fitted or top-dose-only effect; inactive = no such curve, though single readings can be large or run the other way.

biological target: Tumor susceptibility gene 101 protein (Homo sapiens) (UniProt Q99816); assay: qHTS Assay for Iinhibitors of HIV-1 Budding by Blocking the Interaction of PTAP/TSG101: Hit Validation in TR assay; details: Tsg101 binding domain + Texas Red-labeled PTAP peptide, fluorescence polarization, 20 min; series mostly up to 57.5 µM; activity change, negative = inhibition: at the top concentration
Outline: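 Fluorescence polarization: Tsg101 binding domain (10 uM final) with Texas Red-labelled PTAP peptide (50 nM final) in HEPES pH 7.5, 0.15 M NaCl, Tween 20, EDTA, TCEP; 20 min binding at room temperature after compound addition.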
% is scaled to controls: 0 for no effect and ±100 for the full control effect.

Tumor susceptibility gene 101 protein (Homo sapiens), sequence (Q99816 whole entry, looked up, the tested form may be a part): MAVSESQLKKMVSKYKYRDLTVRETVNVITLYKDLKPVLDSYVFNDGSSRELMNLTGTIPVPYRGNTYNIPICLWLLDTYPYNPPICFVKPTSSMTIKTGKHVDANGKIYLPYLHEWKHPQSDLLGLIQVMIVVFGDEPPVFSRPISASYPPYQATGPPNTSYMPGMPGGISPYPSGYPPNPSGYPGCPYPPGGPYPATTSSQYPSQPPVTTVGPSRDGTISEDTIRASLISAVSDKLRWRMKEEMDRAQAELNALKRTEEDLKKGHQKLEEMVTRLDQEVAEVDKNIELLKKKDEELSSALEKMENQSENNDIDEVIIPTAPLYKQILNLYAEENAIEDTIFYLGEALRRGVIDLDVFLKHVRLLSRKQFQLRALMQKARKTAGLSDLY

Activity change, negative = inhibition, inactive:
O=c1c(-c2cc3ccccc3o2)[n+]([O-])c2ccccc2n1OCc1ccccn1 202%
CC(C)(C)N=Cc1c(O)ccc2oc3c(c12)CCCC3 -591% [at 57.5 µM, above what the read-out allows, likely interference]
CN(C)c1ccc(/C=C(\C#N)C(=O)Nc2nc3c(s2)CCN(Cc2ccccc2)C3)cc1 28.5%
Nc1ccc(-c2c3ccc(=O)cc-3oc3cc(O)ccc23)c(C(=O)O)c1 -14.5%
CC(C)(C)C(=O)c1sc2nc(-c3cccs3)cc(C(F)(F)F)c2c1N -10.8%
O=C(NCc1cccc(C(F)(F)F)c1)c1cccc2c1C(=O)c1ccc(N3CCC(Cc4ccccc4)CC3)cc1S2(=O)=O -7.43%
O=C(CCN1C(=O)/C(=C/c2ccco2)SC1=S)Nc1ccc(O)cc1C(=O)O -21.6%
CNc1ccc2c3c(cccc13)C(=O)N(C)C2=O 22.8%
CCN(CC)S(=O)(=O)c1ccc(C(=O)OCCN2C(=O)c3cccc4c(N5CCOCC5)ccc(c34)C2=O)cc1 9.03%
O=[n+]1c2c(n([O-])c3cc(F)c(N4CCCC4)cc31)CCC2 27.5%
Cn1nc(-c2ccccc2)c2nc3ccccc3nc21 -0.814%
O=C1C=CC(=O)c2c(O)c(CO)c(CO)c(O)c21 -27.2%
CC1C2C(c3ccccc3)N(C)C(=O)N(C)C2N(C)C(=O)N1C (stereo not drawn) -10.7%
CC1=CC(=C(C#N)c2nc3ccccc3s2)C=C(C)N1CC1CCCO1 (stereo not drawn) 2.93%
C=CCOc1ccc(C2OC34CCCCC3C(C#N)(C#N)C2(C#N)C(=N)O4)cc1 (stereo not drawn) -21.9%
CC(=O)Nc1ccc(Nc2c3c4c(cccc4n(C)c2=O)C(=O)c2ccccc2-3)cc1 -28.2%
O=C(NCc1ccccc1Br)c1cccc2c1C(=O)c1ccc(N3CCC(Cc4ccccc4)CC3)cc1S2(=O)=O 8.68%
CCOc1ccc(S(=O)(=O)N2CCc3cc(OC)c(OC)cc3C2)cc1 1.06%
Oc1[nH]c2ccc(Br)cc2c1N=Nc1ccc(F)cc1 25.5%
Cn1cccc1/C=C1\SC(=S)N(NC(=O)c2ccccc2Cl)C1=O -15.6%
Cc1cccc(N=Nc2c(O)[nH]c3ccc(F)cc23)c1 -2.4%
CCCCCn1nc(-c2ccccc2)c2nc3ccccc3nc21 -25.3%
CC1C2C(C)N(C)C(=O)N(C)C2N(C)C(=O)N1C (stereo not drawn) -1.62%
